# Screening results: PubChem BioAssay, National Center for Advancing Translational Sciences (NCATS)
# The list is not random: actives were taken first. Their share in the collection is about 19%.
# HT1080 IDH1KD tx: qHTS for induction of synthetic lethality in tumor cells producing 2HG: qHTS for the HT-1080-IDH1KD cell line; HT-1080 IDH1 knockdown viability, ATP luminescence, 48 h; Potency, µM (top dose mostly 46.1 µM), for inactives: at the highest dose activity, negative = toxicity, hits mostly cytotoxic; hit rate 2% among 360,000; AID 686971, 2013;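 further: potency means the concentration at half of the fitted maximal effect; 0% = DMSO wells and -100% = cell-free medium wells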
#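 After a 2 h attachment period, IDH1KD HT-1080 cells took pin-transferred compound for 48 h at 37 °C; ATP-based luminescence after 10 min room-temperature reagent incubation reported viability.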
# HT1080-NT tox: qHTS for induction of synthetic lethality in tumor cells producing 2HG: qHTS for the HT-1080-NT fibrosarcoma cell line | HT-1080-NT fibrosarcoma viability, CellTiter-Glo ATP luminescence, 48 h | Potency, µM (doses to about 46.1 µM), for the others: at the highest dose activity, negative = less viability, actives largely listed as cytotoxic | hit rate 1.6% among 360,000 | AID 686970, 2013;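 further: NT is the 2HG producing partner of a matched IDH1 knockdown line; potency means the concentration at half of the fitted maximal effect; 0% = DMSO-treated cells and -100% = media-only wells without cells; nearly all actives have a fitted effect of over 55% in size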
#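 Fibrosarcoma NT cells, 750 per well in 5% FBS RPMI, were exposed to compound for 48 hours. Viability: CellTiter-Glo luminescence.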
# IL-1B inflam inh: qHTS for Inhibitors of Inflammasome Signaling: IL-1-beta AlphaLISA Primary Screen; THP-1 LPS/ATP IL-1B secretion, AlphaLISA, 16 h; hits give low values; activity change, % at 57.5 µM; hit rate 4.7% among 360,000; in the data active means activity change below about -50%; inconclusive means mostly about -30% to -49%
#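 THP-1 cells pretreated 1 hr with compounds (up to 57.5 uM final), then stimulated with LPS (250 ng/mL final) plus ATP (1.25 mM final); secreted IL-1B measured by AlphaLISA after 16 hr, decreased signal indicating inhibition.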
# TDP1 cell CPT: qHTS for Inhibitors of human tyrosyl-DNA phosphodiesterase 1 (TDP1): qHTS in cells in presence of CPT. chicken DT40 Tdp1-/-;hTDP1 cells + 20 nM CPT, ATP luminescence, 48 h. Potency, µM (series often up to 46.2 µM), without a hit: at the highest dose activity change, negative = growth inhibition, actives largely listed as inhibitors. hit rate 12% among 420,000. AID 686979, 2013; further: potency means the concentration at half of the fitted maximal effect; nearly all actives have a fitted effect of over 55% in size
#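 Cell growth measured by CellTiter-Glo luminescence after a minimum 48 h, 37 C compound exposure with 20 nM CPT in Tdp1-knockout DT40 cells stably expressing hTDP1, seeded 400/well; qHTS titration format.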
# DT40 TDP1 no CPT: qHTS for Inhibitors of human tyrosyl-DNA phosphodiesterase 1 (TDP1): qHTS in cells in absence of CPT | hit rate 15% among 420,000 | DT40 Tdp1-/- hTDP1 cells, no CPT, ATP luminescence, 48 h | Potency, µM (highest dose often 46.2 µM), inactives show top-dose activity change, negative = growth inhibition, usual class: inhibitors; further: potency means the concentration at half of the fitted maximal effect; nearly all actives have a fitted effect of over 55% in size
#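 Chicken DT40 Tdp1-/- cells stably complemented with human TDP1 were seeded at 400 cells/well with DMSO in place of 20 nM camptothecin. After compound pinning, cells grew at least 48 hr at 37 °C; viability read by CellTiter-Glo luminescence.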
# Numbers without * were called inactive; ? = inconclusive; · = not tested or not shown; [ ] = dose if it differs, or a comment. Unless noted, the call rests on the fitted dose curve; in most records, active means well fitted curve in the direction sought with a large enough effect; inconclusive means small, poorly fitted or top-dose-only effect, or another doubt; inactive means no such curve, though single readings can be large; an effect the other way counts as inactive or inconclusive. Unless noted, on the % scale 0 is the no-effect control and ±100 the full control effect.
SMILES,HT1080 IDH1KD tx,HT1080-NT tox,IL-1B inflam inh,TDP1 cell CPT,DT40 TDP1 no CPT
O=C(Nc1ccc(Br)cc1)c1ccc(Br)c(S(=O)(=O)N2CCCCC2)c1,·,·,·,?,18.4µM*
CC(=O)c1ccc(NC(=O)CSc2cn(CC(=O)N(C(C)C)C(C)C)c3ccccc23)cc1,·,·,·,?,14.6µM*
O=S(=O)(Nc1nc(-c2ccco2)c(-c2ccco2)s1)c1ccc(F)cc1F,2.7%,10.1%,10.8,-18.1%,-18.3%
COc1cc2c(cc1OC)CC(=O)NC=C2,2.6%,8.2%,2.0,6.6%,-4.4%
COc1ccc(S(=O)(=O)N2CCOCC2)cc1C(=O)Nc1cc(C)on1,11.1%,12.4%,-2.4,3.6%,-8.3%
C=C1CC2C3CC[C@@]4(OCOC45COCO5)[C@@]3(C)C(O)CC2[C@@]2(C)CCC(=O)C=C12 (some centres not stated),?,-24.9%,-100.6*,?,18.4µM*
C[C@H]1CN([C@@H](C)CO)C(=O)c2cc(/C=C/c3ccccc3)cnc2O[C@H]1CN(C)C(=O)c1cccc(F)c1,-6.0%,-3.4%,-17.8,?,23.1µM*
Oc1ccc(/C=N/Nc2ccnc3cc(Cl)ccc23)cc1O,?,?,79.7,13µM*,13µM*
CCN(C(=O)C1CCC(CNS(=O)(=O)c2cccc3nsnc23)CC1)c1cccc(C)c1 (configuration not stated),·,·,·,?,20.6µM*
Brc1ccccc1OCCCOc1cccc2cccnc12,?,-17.9%,-10.1,?,?
COC(=O)c1ccc(NS(=O)(=O)NC(=O)c2cn(C)c3ccccc23)cc1,-23.4%,-10.5%,1.7,-1.7%,-17.8%
C=CCOc1c(Cl)cc(C(=S)N2CCCC2)cc1OCC,9.2µM*,?,2.2,5.8µM*,7.31µM*
COC(=O)[C@@H]1CCCN1Cc1ccc2c(c1)CN(Cc1cccn1-c1ccccn1)CCO2,·,·,·,8.9%[9.04 µM],-13.1%
CC(C)(C)OC(=O)NCCCC[C@H](NC(=O)c1nc[nH]c1C(=O)N1CCN(c2ccccc2)CC1)C(=O)OC(C)(C)C,-18.9%,-1.4%,-55.4*,?,18.4µM*
COc1ccc(Cn2c(CCC(=O)NCc3ccc(Cl)cc3)nc3cccnc32)cc1,·,·,·,-4.1%,?
CC(=O)c1ccc(N(CC(=O)NC2CCCC2)C(=O)CCC(=O)Nc2cc(C)on2)cc1,-1.1%,1.0%,15.2,-10.9%,-24.8%
Cc1nn(Cc2ccc(Cl)cc2)c(C)c1NC(=O)C1CC=CCC1C(=O)O (configuration not stated),6.3%,7.7%,9.3,?,16.4µM*
CC1(C(=O)NS(=O)(=O)C2CC2)CCN(C(=O)c2cc(F)cc(F)c2)C1 (configuration not stated),4.3%,23.3%,11.8,5.8%,7.8%
COc1ccccc1CCC(=O)Nc1ccc(OC)c(S(=O)(=O)N2CCCCC2)c1,-4.1%,-1.3%,5.9,?,-27.5%
Cn1c(CN2CCOCC2)nc2cc(NC(=O)COc3ccc([N+](=O)[O-])cc3)ccc21,1.8%,-0.3%,26.8,?,?
Cc1ccc(CNC(=O)C(Cc2ccccc2)NS(=O)(=O)c2ccc(Br)s2)cc1 (configuration not stated),-27.4%,?,-75.0*,-3.0%,?
NC(=O)C1CCCN(CCc2ccccc2)C1 (configuration not stated),2.9%,8.3%,6.4,-13.7%,-10.8%
COc1ccc(/C=C2\SC(=S)N(CCC(=O)NCCc3ccc(O)cc3)C2=O)cc1,8.9%,-3.8%,-7.8,?,16.4µM*
CCOc1ccc(NC(=O)CCc2c(C)nc3c4c(C)cc(C)nc4nn3c2C)cc1,·,·,·,8.4%,-12.3%
O=c1cc(CN2CCN(c3ccc(Cl)c(Cl)c3)CC2)c2ccccc2o1,-16.5%,-2.4%,17.9,-87.8%,14.6µM*
SMILES,HT1080 IDH1KD tx,HT1080-NT tox,IL-1B inflam inh,TDP1 cell CPT,DT40 TDP1 no CPT
COc1ccc(C(CNC(=O)c2cc3ccccc3o2)N2CCCCC2)cc1 (configuration not stated),-1.2%,-7.7%,?,?,20.6µM*
Cc1cc(C)n(-c2c(C)[nH]c3ccccc23)n1,-4.9%,-6.9%,?,-5.9%,-29.6%
O=c1cc(Br)c(O)c(Br)cc1Br,14.7%,8.9%,?,?,18.4µM*
CCc1ccc(NC(=O)CSc2ccc(-c3sc(-c4ccccc4)nc3C)nn2)cc1,·,·,·,?,11.6µM*
O=C(NCc1cccnc1)c1ccc(-c2cc3ccccc3oc2=O)cc1,?,?,-22.5,11.6µM*,?
Cc1ccc(NC(=O)Cn2sc3nc(C)cc(C)c3c2=O)c(Cl)c1,?,-9.1%,14.1,2.91µM*,2.91µM*
COc1ccc(NC(=O)CSCC(=O)N(C)Cc2cccc(OC)c2OC)cc1,-0.9%,-11.3%,14.2,?,?
COc1ccc([C@H]2CC(=O)C=C(c3ccccc3C(F)(F)F)C2)cc1,-0.3%,-0.1%,-6.6,-17.5%,-10.7%
CC(=O)Nc1ccc(N(CC(O)Cn2c3ccccc3c3ccccc32)S(=O)(=O)c2ccc(C)cc2)cc1 (configuration not stated),?,?,-54.7*,?,?
Oc1ccc(/C=C/c2ccc3cccc(O)c3n2)cc1Br,-20.0%,?,37.7,?,?
O=c1[nH]c(=O)n([C@H]2CCCO2)cc1F,·,·,·,1.3%,-4.5%
COc1ccc(CC(=O)NC(C)c2ccc3ccccc3c2)cc1 (configuration not stated),-1.0%,0.2%,4.8,-11.8%,-7.9%
O=C(CSc1nnc2n(C3CCCC3)c(=O)c3ccccc3n12)N1CCCCCC1,-24.3%,-19.6%,-10.3,20.6µM*,23.1µM*
CCn1c(SCc2cccnc2)nnc1-c1c[nH]c2ccccc12,-0.2%,5.0%,20.4,14.6µM*,?
